Measurements from PubChem BioAssay (NCATS).
Active and inactive are the calls of the source.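 The calls were made as follows: active = calcium activation more than 3 SD above the typical response in the agonist read; inactive = the rest.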

Molecular target: Thyrotropin-releasing hormone receptor (Homo sapiens) (UniProt P34981)
Assay: qHTS for Small Molecule Agonists and Allosteric Enhancers of Human TRH Receptor: Validation Screen for Agonists (AID 493127);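 also: intracellular calcium rise by fluo-8 fluorescence before TRH EC20 addition; 0% is about no effect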
Details: TRH receptor agonist cell assay; at 2 µM; hits give high values
Description: NIH Chemical Genomics Center [NCGC]
NIH Molecular Libraries Probe Centers Network [MLPCN]
Assay Submitter (PI): Marvin Gershengorn
This project aims to identify small drug-like molecules that activate (agonists) the thyrotropin releasing hormone (TRH) receptor (TRHR) or enhance its TRH-stimulated activity (allosteric enhancers). TRHR, a drug-accessible cell surface receptor expressed in specific brain regions, and its ligand TRH have been implicated in several central nervous system disorders, including depression and anxiety. Small molecule TRHR agonists or allosteric enhancers that are metabolically stable and able to cross the blood-brain barrier might serve as probes to elucidate the roles of brain TRH receptors in animal models, and might be valuable as lead compounds for the development of drugs to treat patients with central nervous system disorders.
Upon TRHR-Gq activation in TRHR cells, intracellular calcium is released from stores in the endoplasmic reticulum. […] This validation screen measures compound-induced activation of calcium release.
For the HTS assay freshly prepared cells are plated at a density of 2000/well in 3 ul of complete DMEM medium containing 10% serum in 1536-well plates and cultured over night at 37 C in a humidified incubator with 5% CO2. The next day, 2 ul of a no wash calcium dye (ABD Bioquest) was added to the cells and plates were incubated at room temperature for 1 hour. For the assay, assay plates were loaded into the FDSS kinetic plate reader. A 10 cycle (1 second/cycle) baseline measurement is taken and then the FDSS online 1536 pintool delivers 23 nl of compound library (as well as TRH controls) to the plate. The plate is measured for kinetically at 1 cycle/sec for 180 seconds and is considered to be the agonist portion of the assay (eg, compounds which activate a positive calcium response during this portion are flagged as potential agonists). Following the 180 second read, 1 ul of either an EC20 (positive modulation assay) is delivered by an onboard pipette head. Measurements are taken kinetically for an additional 180 seconds.
TRHR FDSS Screening Protocol
1. Reagent, 3 uL 2000 cells/well 1536 TC treated Black plate in media containing 10% FCS
2. Time, 18 hours, 33.5C 5% CO2 (cells grown at 37C)
3. Reagent, 2 uL ABD fluo-8 Ca dye
4. Time, 30 min-1.5hrs hours, Room temp (6 plates/batch)
5. Detector, EX 480/EM 530C, FDSS 10 cycles baseline (1sec/cycle)
6. Compound, 23 nL of stock solution from library
7. Detector, EX 480/EM 530C, FDSS 230 cycles (1sec/cycle) Agonist mode
8. Compound, 1 ul EC20 of TRH made up in HEPES HBSS, 10 nM final
9. Detector, EX 480/EM 530C, FDSS 100 cycles (1sec/cycle) Potentiator mode

Chain of Thyrotropin-releasing hormone receptor (Homo sapiens) (P34981 whole entry, looked up): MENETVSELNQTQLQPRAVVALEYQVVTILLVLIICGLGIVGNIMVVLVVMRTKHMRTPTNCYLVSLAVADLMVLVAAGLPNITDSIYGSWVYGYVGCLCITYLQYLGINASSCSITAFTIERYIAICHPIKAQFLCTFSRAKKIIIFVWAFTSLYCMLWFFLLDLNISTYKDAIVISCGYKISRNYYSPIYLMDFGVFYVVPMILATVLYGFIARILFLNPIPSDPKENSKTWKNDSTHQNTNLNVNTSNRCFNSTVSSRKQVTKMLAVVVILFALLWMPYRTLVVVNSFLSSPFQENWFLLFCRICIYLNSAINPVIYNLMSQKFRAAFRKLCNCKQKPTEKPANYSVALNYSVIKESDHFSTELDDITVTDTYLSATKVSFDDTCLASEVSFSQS

Row | Compound | activation
1 | Cc1cccc(C)c1NC(=O)C[N+](C)(C)C | -0.0625% (inactive)
2 | O=C(OCCN1CCCCC1)c1c[nH]c2ccccc12 | 1.38% (inactive)
3 | C[N+](C)(C)CCC(=O)c1cccc2ccccc12 | 3.69% (inactive)
4 | O=S(=O)(NCCNC/C=C/c1ccc(Br)cc1)c1cccc2cnccc12 | 5.62% (inactive)
5 | CC(N)=NCc1cccc(CN)c1 | -0.25% (inactive)
6 | O=Nc1c(-c2c(O)[nH]c3ccccc23)[nH]c2ccccc12 | -6% (inactive)
7 | Nc1c(S(=O)(=O)O)cc(Nc2ccc(Nc3nc(Cl)nc(Nc4ccc(S(=O)(=O)O)cc4)n3)c(S(=O)(=O)O)c2)c2c1C(=O)c1ccccc1C2=O | 1.5% (inactive)
8 | Cc1cccc(/C=C/c2ccccc2)n1 | -7% (inactive)
9 | NC(CCC(=O)NCS(=O)(=O)O)C(=O)O (stereo not drawn) | 1.56% (inactive)
10 | COc1ccccc1NC(=O)Nc1nc(-c2cccnc2)nc2ccccc12 | 0.25% (inactive)
11 | C1CCC(N=C(NC23CC4CC(CC(C4)C2)C3)N2CCOCC2)CC1 | 1.31% (inactive)
12 | O=C(O)c1cc(=O)c2ccc(Cl)cc2[nH]1 | 1.31% (inactive)
13 | S=C(Nc1ccccc1)Nc1nccs1 | 1.31% (inactive)
14 | CN(C)CCCCSC(=N)N | 1.19% (inactive)
15 | NCCCCCCNS(=O)(=O)c1cccc2c(Cl)cccc12 | 2.44% (inactive)
16 | COc1ccc2c(c1)c(CC(=O)N1CCOCC1)c(C)n2C(=O)c1ccc(Cl)cc1 | 1.25% (inactive)
17 | Oc1cc2c(c(Cl)c1O)CCNCC2c1ccccc1 (stereo not drawn) | 2.25% (inactive)
18 | COc1cc2c(cc1C(F)(F)F)N(C(=O)Nc1cc(F)cc(-c3cccnc3)c1)CC2 | 5.25% (inactive)
19 | CCCn1c(=O)c2[nH]c(-c3ccc(OCC(=O)Nc4ccc(C#N)cc4)cc3)nc2n(CCC)c1=O | 0.938% (inactive)
20 | NCCNS(=O)(=O)c1cccc2cnccc12 | -0.5% (inactive)
21 | N#C/C(=C\c1ccc(O)c(O)c1)C(=O)Nc1ccccc1 | 5.88% (inactive)
22 | COC(=O)c1c(-c2cc(OC)c(OC)c(OC)c2)c2ccnc(OCc3ncccn3)c2c(=O)n1Cc1ccnc(C)c1 | 0.438% (inactive)
23 | CCCCCCCCCCCCC/C=C/[C@@H](O)[C@@H](N)CO | 0.312% (inactive)
24 | Cn1cnc2c(NC3CCCC3)ncnc21 | 0.875% (inactive)
25 | FC(F)(F)c1cc(CO[C@H]2CCCN[C@H]2c2ccccc2)cc(C(F)(F)F)c1 | 2.81% (inactive)
26 | CC(C)=CCC/C(C)=C/CC/C(C)=C/CSc1ccccc1C(=O)O | 1.12% (inactive)
27 | Cc1ccc(OCC(O)C(C)NC(C)C)c2c1CCC2 (stereo not drawn) | 2.81% (inactive)
28 | O=C(Nc1cc(C(=O)Nc2ccc(S(=O)(=O)O)cc2S(=O)(=O)O)cc(C(=O)Nc2ccc(S(=O)(=O)O)cc2S(=O)(=O)O)c1)Nc1cc(C(=O)Nc2ccc(S(=O)(=O)O)cc2S(=O)(=O)O)cc(C(=O)Nc2ccc(S(=O)(=O)O)cc2S(=O)(=O)O)c1 | 0.312% (inactive)
